# TDP1 cell noCPT – qHTS for Inhibitors of human tyrosyl-DNA phosphodiesterase 1 (TDP1): qHTS in cells in absence of CPT; DT40 Tdp1-/- hTDP1 cells, no CPT, ATP luminescence, 48 h; Potency, µM (series often up to 46.2 µM), for inactives: top-dose activity change, negative = growth inhibition, most hits filed as inhibitors; 15% of 420,000 active; AID 686978, 2013; note: potency is the fitted concentration of half-maximal effect; nearly all actives have a fitted effect of over 55% in size
#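 Growth of hTDP1-complemented DT40 Tdp1-knockout cells is measured by ATP luminescence after at least 48 hr compound exposure at 37 °C, with DMSO substituting for the 20 nM CPT used in the parallel screen.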
# ELG1 DNA repair – qHTS screen for small molecules that inhibit ELG1-dependent DNA repair in human embryonic kidney (HEK293T) cells expressing luciferase-tagged ELG1; HEK293T ELG1-luciferase reporter, luminescence, 16 h; DNA damage induced by 5-fluorouridine; Potency, µM (titrated, usually from 46.1 µM), without a hit: at the highest dose activity change, negative = inhibition, usual class: inhibitors; 2.3% of 330,000 active; note: potency is the fitted concentration of half-maximal effect; nearly all actives have a fitted effect of over 55% in size
#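 Step one: seed 2,000 cells per well. Step two: pin-transfer compound or DMSO alongside 5-fluorouridine. Step three: incubate 16 hr, 37 °C, 5% CO2. Step four: add ONE-Glo, wait 30 min, read luminescence.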
# HT1080NT lethal – qHTS for induction of synthetic lethality in tumor cells producing 2HG: qHTS for the HT-1080-NT fibrosarcoma cell line. Potency, µM (doses to about 46.1 µM), for the others: at the top dose activity, negative = less viability, most hits filed as cytotoxic. HT-1080-NT fibrosarcoma viability, CellTiter-Glo ATP luminescence, 48 h. 1.6% of 360,000 active;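 note: NT is the 2HG producing partner of a matched IDH1 knockdown line; potency is the fitted concentration of half-maximal effect; 0% = DMSO-treated cells and -100% = media-only wells without cells; nearly all actives have a fitted effect of over 55% in size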
#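 Fibrosarcoma NT cells, 750 per well in 5% FBS RPMI, were exposed to compound for 48 hours. Viability: CellTiter-Glo luminescence.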
# HT1080 IDH1KD tx – qHTS for induction of synthetic lethality in tumor cells producing 2HG: qHTS for the HT-1080-IDH1KD cell line; HT-1080 IDH1 knockdown viability, ATP luminescence, 48 h; Potency, µM (titrated, usually from 46.1 µM), inactives show at the highest dose activity, negative = toxicity, actives largely listed as cytotoxic; 2% of 360,000 active; AID 686971, 2013;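 note: potency is the fitted concentration of half-maximal effect; 0% = DMSO wells and -100% = cell-free medium wells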
#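 In this qHTS, HT-1080 cells depleted of IDH1 are exposed for 48 h at 37 °C to compound titrations. Toxicity is scored from CellTiter-Glo luminescence, with DMSO as full viability and medium alone as none.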
# IL-1B inflam inh – qHTS for Inhibitors of Inflammasome Signaling: IL-1-beta AlphaLISA Primary Screen | THP-1 LPS/ATP IL-1B secretion, AlphaLISA, 16 h; stronger effect = lower value | activity change, % at 57.5 µM | 4.7% of 360,000 active | AID 743279, 2014; in the data active = activity change below about -50%; inconclusive = mostly about -30% to -49%
#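 THP-1 cells pretreated 1 hr with compounds (up to 57.5 uM final), then stimulated with LPS (250 ng/mL final) plus ATP (1.25 mM final); secreted IL-1B measured by AlphaLISA after 16 hr, decreased signal indicating inhibition.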
# TDP1 cell CPT – qHTS for Inhibitors of human tyrosyl-DNA phosphodiesterase 1 (TDP1): qHTS in cells in presence of CPT | chicken DT40 Tdp1-/-;hTDP1 cells + 20 nM CPT, ATP luminescence, 48 h | Potency, µM (top dose mostly 46.2 µM), inactives show top-dose activity change, negative = growth inhibition, most hits filed as inhibitors | 12% of 420,000 active | AID 686979, 2013; note: potency is the fitted concentration of half-maximal effect; nearly all actives have a fitted effect of over 55% in size
#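 Chicken DT40 Tdp1-/- cells stably complemented with human TDP1 were seeded at 400 cells/well in medium containing 20 nM camptothecin, exposed to pin-transferred compounds, and grown at 37 °C for at least 48 hr. Viability was read as ATP luminescence.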
# * marks the source's active call; other numbers are inactive results; ? = inconclusive; . = no result shown; ! = not confirmed by another sample; [ ] = another dose, or the depositor's remark. Most compounds without a hit are left out; they make up all but 19% or so of the library. Unless noted, calls come from the whole dose curve; as a rule, active = well fitted curve in the direction sought with a large enough effect; inconclusive = small, poorly fitted or top-dose-only effect, or another doubt; inactive = no such curve, though single readings can be large; an effect the other way counts as inactive or inconclusive. Unless noted, % is set by controls: 0 for no effect and ±100 for the full control effect.
SMILES,TDP1 cell noCPT,ELG1 DNA repair,HT1080NT lethal,HT1080 IDH1KD tx,IL-1B inflam inh,TDP1 cell CPT
O=C1C=CC(=O)c2c(O)c(N3CCN(CCOCCO)CC3)c(Br)c(O)c21,0.92µM*,.,?,5.8µM*,-116.9*,0.651µM*
CN(C)C(=O)CCc1ccc2c3c([nH]c2c1)[C@]1(C)[C@@H](C(=O)N2CCCCC2)C[C@H](CC(=O)NCc2cccc(C(F)(F)F)c2)C(=O)N1CC3,20.6µM*,?,-9.5%,-15.1%,-25.0,20.6µM*
CCOc1ccc(-c2nc(C#N)c(NCCCOC)o2)cc1,6.51µM*,.,.,.,.,8.2µM*
Cc1cc(Br)ccc1NC(=O)CCNS(=O)(=O)c1cccc2nonc12,?,.,.,.,.,-26.1%
Cc1nnc(NC(=O)c2cc(-c3ccco3)nc3ccccc23)s1,.,-4.7%,.,.,.,.
Cc1c(OC(C)C(=O)NCC(O)c2ccccc2)ccc2c3c(c(=O)oc12)CCCC3 (centres undefined),?,14.6µM*,-13.8%,-6.1%,-28.5,23.1µM*
COCCCNC(=O)c1cccc2c(-c3ccnn3C)coc12,-19.1%,.,0.9%,0.0%,45.9,?
COc1ccc(CN2C[C@]3(CO)O[C@@H](CO)C[C@@H]3S2(=O)=O)cc1,-14.0%,18.7%,12.3%,8.6%,4.4,-4.3%
CCCn1c(N)c(N(CCOC)C(=O)COC(=O)COc2c(C)cc(C)cc2C)c(=O)[nH]c1=O,-28.7%,.,0.6%,5.3%,3.5,-9.2%
CC(NC(=S)Nc1ccc(S(=O)(=O)N2CCOCC2)cc1)C1CC2CCC1C2 (centres undefined),29.1µM*,-17.0%,?,?,-0.4,?
CCc1ccccc1NC(=O)CSc1nc2ccccc2nc1N1CCOCC1,?,-18.4%,0.4%,-0.4%,-18.4,-0.3%
CC1CCc2c(C(=O)NCc3ccccn3)csc2C1 (centres undefined),-34.8%,?,-8.5%,-9.1%,-13.1,-10.9%
COc1ccccc1NC(=O)CSc1nnc(CNC(=O)c2cccs2)o1,12.6%,15.6%,2.7%,4.9%,-77.0*,14.8%
CCCCc1nnc(NC(=O)c2ccccc2OCc2c(C)noc2C)s1,23.1µM*,?,-0.3%,2.7%,-3.3,16.4µM*
CC(C)(C)OC(=O)NCCCC[C@H](NC(=O)c1nc[nH]c1C(=O)NCc1ccccc1)C(=O)OC(C)(C)C,?,?,-15.8%,?,?,?
CCN1CCN(C(=O)C2CCCN(S(=O)(=O)c3cc(Cl)ccc3Cl)C2)CC1 (centres undefined),-18.5%,2.6%,0.5%,-4.8%,-7.8,-21.9%
CN(C)C(=O)CCc1ccc2c3c([nH]c2c1)[C@]1(C)[C@@H](C(=O)N2CCOCC2)C[C@H](CC(=O)NCC24CC5CC(CC(C5)C2)C4)C(=O)N1CC3,?,-1.6%,-5.1%,-18.7%,-15.7,14.6µM*
COc1cc(-c2nnc(SCC(=O)N3CCCC3)o2)cc(OC)c1OC,-2.4%,?,12.6%,9.1%,-0.5,-9.2%
O=C(CC1C[C@H](C(=O)N2CCOCC2)[C@@]2(CCC3CCCC3)c3[nH]c4ccccc4c3CCN2C1=O)NCCC1=CCCCC1 (some centres undefined),-6.7%,18.4%,3.1%,5.0%,16.5,1.4%
Cc1ccc(S(=O)(=O)C[C@@H]2OC[C@H](C)N2S(=O)(=O)c2ccc(C)cc2)cc1,?,.,-9.0%,-19.3%,0.0,?
COc1ccc(-[n+]2c(C)cc(/C=C3\Sc4ccccc4N3C)cc2C)cc1,0.0073µM*,18.3µM*,4.11µM*,2.31µM*,-93.7*,0.0146µM*
Cc1ccc(SC[C@H](C)CN2CC[C@H](NC(=O)OCc3ccccc3)CCC2=O)cc1,11.2µM*,1.2%,-3.3%,1.7%,19.3,15.8µM*!

# Screening data deposited in PubChem by National Center for Advancing Translational Sciences (NCATS).
